TGFb inhibitor: inhibitors of TGF-b signaling. HepG2 CAGA-GFP TGF-b/SMAD3 reporter, GFP fluorescence, 18 h; TGF-beta stimulated, 500 pg/mL final. Potency, µM (highest dose often 46.1 µM), inactives show at the highest dose activity, negative = inhibition, hits mostly inhibitors. 410,000 compounds, 1.2% hits. AID 588855; note: potency is the fitted concentration of half-maximal effect; % is set by controls: 0 for no effect and ±100 for the full control effect; nearly all actives have a fitted effect of over 65% in size
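Inhibition of TGF-beta-driven CAGA-GFP reporter expression in HEPG2 cells is measured by cellular GFP fluorescence after 18 h stimulation with 500 pg/mL recombinant TGF-beta in 1% FBS medium at 37 degrees C.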
TDP1 inh: blocks human tyrosyl-DNA phosphodiesterase 1; Q9NUW8; recombinant TDP1, AlphaScreen DNA substrate cleavage; Potency, µM (titrated, usually from 130 µM), for inactives: at the highest dose activity change, negative = inhibition, usual class: inhibitors; 350,000 compounds, 0.28% hits; AID 485290; note: potency is the fitted concentration of half-maximal effect; % is set by controls: 0 for no effect and ±100 for the full control effect; nearly all actives have a fitted effect of over 40% in size
Target sequence (Q9NUW8 whole entry, looked up): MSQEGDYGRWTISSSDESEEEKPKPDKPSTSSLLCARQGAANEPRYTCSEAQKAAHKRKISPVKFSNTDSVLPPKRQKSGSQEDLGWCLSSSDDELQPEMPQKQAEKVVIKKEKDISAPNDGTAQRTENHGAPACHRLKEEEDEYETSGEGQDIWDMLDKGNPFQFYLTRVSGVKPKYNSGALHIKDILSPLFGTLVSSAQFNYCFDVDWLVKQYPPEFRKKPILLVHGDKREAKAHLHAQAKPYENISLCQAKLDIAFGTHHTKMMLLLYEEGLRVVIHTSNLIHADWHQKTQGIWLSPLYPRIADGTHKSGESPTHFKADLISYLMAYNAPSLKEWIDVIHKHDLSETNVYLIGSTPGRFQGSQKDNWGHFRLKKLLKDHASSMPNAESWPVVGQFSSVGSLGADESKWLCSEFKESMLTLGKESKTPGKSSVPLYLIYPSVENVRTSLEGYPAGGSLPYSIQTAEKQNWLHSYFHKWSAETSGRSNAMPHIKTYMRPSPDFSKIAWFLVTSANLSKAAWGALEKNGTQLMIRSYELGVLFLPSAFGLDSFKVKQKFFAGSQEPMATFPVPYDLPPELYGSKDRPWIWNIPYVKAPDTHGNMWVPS
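Here, a 5' biotin and 3' phosphotyrosine-FITC DNA oligonucleotide reports Tdp1 activity: intact substrate bridges AlphaScreen beads, while cleavage leaves a 3' phosphate and drops signal. All incubations at room temperature.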
HepG2 viability: kills HepG2 cells in TGF-b inhibitor counter-screen | 410,000 compounds, 0.76% hits | Potency, µM (doses to about 46.1 µM), inactives show top-dose activity change, negative = cytotoxicity, actives largely listed as cytotoxic | HepG2 CAGA-GFP viability, ATP luminescence, 18 h; note: potency is the fitted concentration of half-maximal effect
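HepG2 CAGA-GFP cells (1000/well, DMEM with 1% FBS) received compound, then TGF-beta at 500 pg/mL final, and were incubated 18 hours at 37 degrees C. Viability was read by CellTiter-Glo luminescence. Media-only wells were set as complete cell-killing and DMSO as no toxicity.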
IL-1B inflam inh: inflammasome signaling inhibition, IL-1 beta readout | activity change, % at 57.5 µM | 360,000 compounds, 4.7% hits | THP-1 LPS/ATP IL-1B secretion, AlphaLISA, 16 h; active compounds read low | AID 743279; in the data active = activity change below about -50%; inconclusive = mostly about -30% to -49%; note: % is set by controls: 0 for no effect and ±100 for the full control effect
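Secreted IL-1B measured by AlphaLISA bead assay after 16 h compound exposure of THP-1 cells; compounds (final up to 57.5 uM) added 1 h before LPS (250 ng/mL) and ATP (1.25 mM) stimulation; lower signal means less secretion.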
DT40 TDP1 CPT: DT40-hTDP1 cell growth loss with CPT | chicken DT40 Tdp1-/-;hTDP1 cells + 20 nM CPT, ATP luminescence, 48 h | Potency, µM (highest dose often 46.2 µM), without a hit: at the top dose activity change, negative = growth inhibition, usual class: inhibitors | 420,000 compounds, 12% hits | AID 686979; note: potency is the fitted concentration of half-maximal effect; % is set by controls: 0 for no effect and ±100 for the full control effect; nearly all actives have a fitted effect of over 55% in size
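Chicken DT40 Tdp1-/- cells stably complemented with human TDP1 were seeded at 400 cells/well in medium containing 20 nM camptothecin, exposed to pin-transferred compounds, and grown at 37 °C for at least 48 hr. Viability was read as ATP luminescence.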
DT40 TDP1 no CPT: qHTS for Inhibitors of human tyrosyl-DNA phosphodiesterase 1 (TDP1): qHTS in cells in absence of CPT. DT40 Tdp1-/- hTDP1 cells, no CPT, ATP luminescence, 48 h. Potency, µM (highest dose often 46.2 µM), inactives show at the top dose activity change, negative = growth inhibition, hits mostly inhibitors. 420,000 compounds, 15% hits; note: potency is the fitted concentration of half-maximal effect; % is set by controls: 0 for no effect and ±100 for the full control effect; nearly all actives have a fitted effect of over 55% in size
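Cells were dispensed at 400 per well, compounds added by pin tool, plates incubated ≥48 hr at 37 °C, then CellTiter-Glo added for 30 min at room temperature before luminescence reading. Line: DT40 Tdp1-/- complemented with hTDP1; camptothecin omitted.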
* = called active by the depositor; ? = inconclusive; . = no result shown; [ ] = another dose, or the depositor's remark. Hits are enriched below; roughly 18% of the tested compounds scored in any of these assays. Unless noted, calls come from the whole dose curve; as a rule, active = well fitted curve in the direction sought with a large enough effect; inconclusive = small, poorly fitted or top-dose-only effect, or another doubt; inactive = no such curve, though single readings can be large; an effect the other way counts as inactive or inconclusive.

SMILES	TGFb inhibitor	TDP1 inh	HepG2 viability	IL-1B inflam inh	DT40 TDP1 CPT	DT40 TDP1 no CPT
CCOC(=O)N1CCN(c2c(NCc3ccc(Cl)cc3)c(=O)c2=O)CC1	?	2.0%	0.1%	0.0	4.11µM*	5.8µM*
O=C(C[C@H]1CC[C@@H](NC(=O)C2CC2)[C@@H](CO)O1)NCc1ccccc1Cl	.	.	.	35.3	-14.8%	-6.8%
CC(C)C[C@@H]1O[C@H](CCc2ccccc2)CC2=C1C(=O)OC(C)(C)O2	.	.	.	0.0	?	?
Cc1ccsc1C(=O)N(C)CC(=O)N(CC(C)C)c1c(N)n(CC(C)C)c(=O)[nH]c1=O	6.8%	-2.3%	4.6%	5.1	-6.5%	-4.5%
CCCOc1ccc(C(=O)Nc2ccc(S(=O)(=O)NC3=NCCCCC3)cc2)cc1	0.0%	.	0.316µM*	-5.7	13µM*	20.6µM*
COc1c2c(cc3oc(=O)ccc13)OC(C)(C)C=C2	7.1%	.	-24.9%	10.0	?	25.9µM*
CCCc1cc(=O)[nH]c(SCC(=O)N(CCOC)c2c(N)n(Cc3ccccc3)c(=O)[nH]c2=O)n1	9.6%	0.3%[0.505 µM]	-14.6%	12.6	-14.1%	19.8%
COc1ccc(C(=O)NCc2cc(C)nc3ccccc23)cc1	-3.4%	-2.4%	-22.6%	98.5	?	?
CC1(C)CC(C(CCN(Cc2ccccc2)C(=O)c2ccco2)c2ccc(F)cc2)CCO1 (configuration not stated)	?	5.4%	-71.7%	-52.2*	?	?
O=C(CSc1nnc(CNc2ccccc2)o1)N1CCc2ccccc21	2.3%	-1.0%	-24.8%	6.4	-4.2%	-13.5%
CCOC(=O)C1CCN(C(=O)c2cccc(NS(=O)(=O)c3ccc(F)c(F)c3)c2)CC1	-21.7%	0.6%	-5.6%	-101.0*	-10.1%	-11.6%
Oc1ccc(Br)cc1CNc1cccc2cccnc12	?	.	-63.7%	-9.7	?	25.9µM*
CCOC(=O)C1CCCN(C(=O)c2cccc(S(=O)(=O)N(Cc3ccccc3)c3ccccc3OC)c2)C1 (configuration not stated)	-5.7%	.	17.5%	-14.5	23.1µM*	16.4µM*
COc1cc(Cl)c(C)cc1NC(=O)CNC(=O)Cn1cnc2ccccc2c1=O	-0.2%	-2.0%	-0.8%	-12.3	-13.5%	-13.0%
COc1cc(/C=C2\SC(=N)N(c3ccc(F)cc3)C2=O)ccc1O	9.1%	2.6%	8.0%	1.9	25.9µM*	23.1µM*
COC(=O)N/N=C\c1c(C)[nH]n(-c2ccccc2)c1=O	1.6%	3.6%	6.3%	7.8	1.6%	-13.3%
O=C(O)c1ccc(N/N=C/c2ccc(-c3cccc(Cl)c3)o2)cc1	-10.0%	-3.9%	-11.3%	-12.9	?	-10.5%
COc1ccc(C2c3cc(OC)c(OC)cc3CCN2S(C)(=O)=O)cc1OC (configuration not stated)	15.7%	-1.2%	6.2%	38.0	16.4µM*	20.6µM*
O=C(CSc1nnc(-c2ccccc2Br)o1)N1CCc2ccccc2C1	-16.3%	0.0%	-9.5%	-59.7*	?	?
c1ccc(-c2nn[nH]n2)nc1	-3.3%	.	4.0%	5.1	1.5%	-3.4%
CC(C)(C)C1CCC(C(=O)Nc2nccs2)CC1 (configuration not stated)	4.7%	5.2%	18.4%	19.6	?	23.1µM*
CN1CCN(c2ccccc2NC(=O)c2ccc(-c3ccc(Br)cc3)o2)CC1	-5.4%	4.6%	-0.9%	28.6	3.26µM*	3.26µM*
